High-throughput results as filed in PubChem.
M1 PAM parental = nonselective calcium activators in parental CHO-K1 cells, primary screen, counter-screen for M1 PAM project, cell-based, Fluo-8 calcium fluorescence, full deck, 1536-well. activation, % at 3 µM. 360,000 tested, 0.02% active. AID 602247, 2012. ATP EC20; 0% at ATP EC20, 100% at ATP max;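 active = activation above the run cutoff, the mean activation of all test compounds plus 3 SD, cut at about 40% in these data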;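 also: peak over basal fluorescence ratio in a 140 s read after ATP addition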
M1 antag = human M1 muscarinic receptor antagonists, primary screen, CHO-K1 cells, Fluo-8 calcium fluorescence, 1536-well; Muscarinic acetylcholine receptor M1 (Homo sapiens), P11229; CHO-K1 hM1, ACh EC80 antagonist; inhibition, % at 3 µM; 360,000 tested, 1.3% active; AID 588852, 2011;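 active = percent inhibition above its own plate's cutoff, namely the mean of that plate's compound wells plus 3 SD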;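 also: peak over basal fluorescence ratio during 140 s after agonist addition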
Target sequence (P11229 whole entry, looked up): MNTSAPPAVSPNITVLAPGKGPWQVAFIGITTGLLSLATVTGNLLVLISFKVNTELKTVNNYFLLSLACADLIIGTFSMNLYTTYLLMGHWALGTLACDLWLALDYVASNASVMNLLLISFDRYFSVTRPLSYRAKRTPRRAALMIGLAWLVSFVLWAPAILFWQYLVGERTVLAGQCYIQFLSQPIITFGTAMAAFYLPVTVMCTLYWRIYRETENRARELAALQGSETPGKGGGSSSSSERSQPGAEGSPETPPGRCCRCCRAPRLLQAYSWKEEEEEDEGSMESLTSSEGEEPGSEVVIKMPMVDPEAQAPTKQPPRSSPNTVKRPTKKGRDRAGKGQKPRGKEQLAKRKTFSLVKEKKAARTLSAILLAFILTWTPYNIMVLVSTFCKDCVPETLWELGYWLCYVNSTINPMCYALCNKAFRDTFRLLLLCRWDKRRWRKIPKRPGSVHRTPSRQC
M1 ag = human M1 muscarinic receptor agonists, primary screen, Fluo-8 calcium fluorescence, CHO-K1 cells, HTS; Muscarinic acetylcholine receptor M1 (Homo sapiens), P11229; CHO-K1 hM1, agonist mode; 0% DMSO, 100% acetylcholine EC100; activation, % at 3 µM; 360,000 tested, 0.33% active;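 active = activation above the run's mean compound activation plus 3 SD, cut at about 16% in these data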;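 also: peak over basal fluorescence ratio within a 140 s kinetic read after compound addition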
M1 PAM = human M1 muscarinic receptor positive allosteric modulators, primary screen, CHO-K1 cells, Fluo-8 calcium fluorescence, 1536-well. 360,000 tested, 0.088% active. activation, % at 3 µM. Muscarinic acetylcholine receptor M1 (Homo sapiens), P11229. AID 588819, 2011. CHO-K1 hM1, ACh EC20; 0% = ACh EC20, 100% = maximal ACh; in the data active = activation above about 19%, passing the limit was not always enough
CHO-K1 Ca antag = nonselective inhibitor or artifact in parental CHO-K1 cells; inhibition, % at 3 µM; ATP-induced calcium, Fluo-8 fluorescence; 360,000 tested, 0.6% active;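 active = inhibition above a per-plate cutoff, the plate's mean sample inhibition plus 3 SD, cut at about 24% in these data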
M1 ag parental = counter-screen for M1 agonists: effect in parental CHO-K1 cells | Fluo-8 calcium fluorescence; scaled to maximal ATP response, vehicle zero | activation, % at 3 µM | 360,000 tested, 0.48% active | AID 602248, 2012; in the data active = activation above about 15%;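 also: untransfected CHO-K1 host cells lacking M1 receptor as counterscreen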
Each line names hits and unclear results; the compound was inactive in the other large screens; ! = not confirmed by another sample. The list is not random: actives were taken first. Their share in the collection is about 2.3%.

COc1ccc(S(=O)(=O)n2cccc2)cc1	none
Nc1nc(SCC(=O)Nc2c(Br)cc([N+](=O)[O-])cc2Br)n[nH]1	CHO-K1 Ca antag 29.1
COC(=O)c1ccc(CNC(=O)c2ccc(COc3ccccc3)cc2)cc1	none
O=[N+]([O-])c1ccc(C(=S)N2CCCC2)cc1	none
COc1ccc(-c2c(C(=O)c3ccc(Br)cc3)[nH]c(N)c2C(=O)c2ccccc2)cc1OC	none (no result: M1 antag, M1 ag, M1 PAM)
COc1cc(/C=C2\SC(=S)N(NS(=O)(=O)c3ccc(C)cc3)C2=O)ccc1O	M1 ag parental 24
CC1CC(=O)Nc2ccccc2N1C(=O)CN1CCN(C=O)CC1 (stereo not given)	M1 ag parental 15
COc1cc(OC)c(-c2nc3ccccc3s2)cc1OC	none
CC(C(=O)c1ccc(-c2ccccc2)cc1)[n+]1ccccc1 (stereo not given)	none
CCC1(c2ccccc2)NC(=O)N(CC(=O)N(CC(=O)Nc2ccccc2C(F)(F)F)Cc2ccco2)C1=O (stereo not given)	M1 ag 18
CCOC(=O)c1cc(-c2ccccc2)nc2c(O)cccc12	none
CN(C)S(=O)(=O)c1cccc(CSCc2cccc(S(=O)(=O)N(C)C)c2)c1	M1 antag 37.5, CHO-K1 Ca antag 50.3, M1 ag parental 17.7
COc1cc(/C=C2\SC(=S)N(NS(=O)(=O)c3ccccc3)C2=O)ccc1O	M1 ag parental 16
c1cnc(N2CC[N+]3(CCCC3)CC2)nc1	M1 antag 33
CN(C)CC/C=C1/c2ccc(F)cc2Sc2ccc(Cl)cc21	M1 antag 100
ClN=C1C=CC=CC1=NCl	CHO-K1 Ca antag 35
CC(C)[C@H](NC(=O)c1ccccc1)C(=O)OCC(=O)Nc1ncc(Cl)cc1Cl	none
CCOC(=O)C1CCCN(C(=S)NC2CCCC2)C1 (stereo not given)	M1 ag 51
O=C(NCc1nc(-c2ccc(C(F)(F)F)cc2)no1)Nc1ccc(F)cc1F	none
C[C@@H]1CCCCCCCCC(=O)OCCN[C@H](C)CCCCCCCCC(=O)OCCN[C@H](C)CCCCCCCCC(=O)OCCN1	M1 antag 47
COc1ccc(CNc2ncnc3sccc23)cc1	M1 antag 31
O=S(=O)(c1ccc(N2CCCC2)nc1)N1CCCC1	none
CCCCNC(=O)C1(C)CCC(=O)N1CCOC (stereo not given)	CHO-K1 Ca antag 33
O=C(NCC1CCCO1)c1cc(NS(=O)(=O)c2cccs2)cc(NS(=O)(=O)c2cccs2)c1 (stereo not given)	none
COc1ccc(CN(C)C(C)C(=O)Nc2ccc(S(=O)(=O)N3CCCCC3)cc2)c(OC)c1 (stereo not given)	M1 antag 91
O=C(Cn1cc(Cl)ccc1=O)c1ccc(Cl)cc1	CHO-K1 Ca antag 24
O=C(NC(=S)NCCCN1CCOCC1)c1cccc2ccccc12	none
CN(C(=O)c1ccc(Br)o1)C1CCCCC1	none
Cc1cc(NC(=O)Nc2ccccc2F)ccc1Br	CHO-K1 Ca antag 25
CCOC(=O)Nc1ccc2c(c1)N(C(=O)OCCN(C)C)c1ccccc1CC2	M1 antag 31!
COc1cc(-c2cc3nc(NCCOc4ccccc4)ccn3n2)cc(OC)c1OC	none
O=C(Nc1cccc(C(=O)O)c1)/C(=C\c1cccc([N+](=O)[O-])c1)NC(=O)c1ccc(Br)cc1	M1 antag 61
CCC(C)(C)NC(=O)CN(CC1CCCO1)C(=O)CNS(=O)(=O)c1ccccc1 (stereo not given)	none
COc1ccc(N2CCN(C(=O)CSc3nnc4n3C(C)(C)Cc3ccccc3-4)CC2)cc1	none
Cc1c(CCOC(=O)c2cc([N+](=O)[O-])cc([N+](=O)[O-])c2)sc[n+]1CC(=O)c1ccc(Br)cc1	M1 antag 80
CCOc1ccc(S(=O)(=O)N(CC)CC(=O)N2CCOCC2)cc1C	none
CN(Cc1ccccc1)C1=CC(=[N+]2CCCCC2)CC(C)(C)C1	M1 antag 39.5
CCc1ccc(OCC(=O)NNC(=O)c2ccc(NC(=O)C3CC3)cc2)cc1	none
CCOC(=O)C1CCCN(c2cc(C)nc3cc(-c4ccc(F)cc4)nn23)C1 (stereo not given)	M1 ag 46
CC(C)N1CCN(C(=O)c2ccc(OC3CCN(CCc4ccccc4)CC3)cc2)CC1	M1 antag 43
O=S(=O)(c1ccc(Oc2ccc(S(=O)(=O)N(CCO)CCO)cc2)cc1)N(CCO)CCO	none
CC1C(=O)N(Cc2cn(Cc3ccco3)nn2)CCS(=O)(=O)N1Cc1ccc(-c2ccccc2)cc1 (stereo not given)	none
CSC1=NSC2=NC(=O)/C(=C\c3coc4ccccc4c3=O)C(=N)N12	M1 antag 35, M1 ag 45, M1 ag parental 20
Cc1ccc(OCC(=O)NCc2n[nH]c(=O)c3ccccc23)cc1	none
CC(C)(C)c1ccc(S(=O)(=O)N2CCC(O)(c3ccc(Cl)cc3)CC2)cc1	M1 antag 71
N#Cc1ccccc1S(=O)(=O)N1CCN(C(=O)[C@@H]2CCCN2C(=O)c2cccs2)CC1	M1 antag 33
C[C@H](CO)N1C[C@H](C)[C@@H](CN(C)S(C)(=O)=O)Oc2ccc(NC(=O)CCN3CCOCC3)cc2C1=O	none
CCOC(=O)C1CCCN(C(=O)C2CCN(C(=O)Nc3ccccc3)CC2)C1 (stereo not given)	none
Cc1cc(/C=C2\C(=N)N3C(SCc4ccccc4)=NSC3=NC2=O)c(C)n1Cc1ccccc1	none
O=C(Nc1cccc(NC(=O)c2ccc(F)cc2)c1)c1ccc(F)cc1	none
COc1ccc(N2CC(C(=O)Nc3c4c(nn3-c3ccc(OC)cc3)CS(=O)(=O)C4)CC2=O)cc1 (stereo not given)	M1 PAM 26
O=S(=O)(c1ccccc1)N1CCN(S(=O)(=O)c2ccccc2)C1	none
c1ccc2c(c1)COC(CNC1CCCCC1)OC2	none
CCOC(=O)c1ccc(NC(=S)N2CCC(C(N)=O)CC2)cc1	none
CC1CC(C)CN(S(=O)(=O)c2ccc(NC(=O)[C@@H]3CCCN3C(=O)c3cccs3)cc2)C1 (stereo not given in full)	M1 antag 30
O=C(NC1CCCc2c1cnn2-c1cc(F)cc(F)c1)c1ccncc1 (stereo not given)	none
